# Screening results: PubChem, several laboratories
# p97 ATPase inh – inhibitors of human p97 ATPase. P55072. recombinant p97 ATPase, Kinase-Glo ATP luminescence, 3 h. inhibition, % at 8 µM. hit rate 0.42% among 220,000. AID 1481; in the data active = inhibition above about 15%;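 also: 0% = DMSO vehicle and 100% = wells lacking enzyme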
# Target sequence (P55072 whole entry, looked up): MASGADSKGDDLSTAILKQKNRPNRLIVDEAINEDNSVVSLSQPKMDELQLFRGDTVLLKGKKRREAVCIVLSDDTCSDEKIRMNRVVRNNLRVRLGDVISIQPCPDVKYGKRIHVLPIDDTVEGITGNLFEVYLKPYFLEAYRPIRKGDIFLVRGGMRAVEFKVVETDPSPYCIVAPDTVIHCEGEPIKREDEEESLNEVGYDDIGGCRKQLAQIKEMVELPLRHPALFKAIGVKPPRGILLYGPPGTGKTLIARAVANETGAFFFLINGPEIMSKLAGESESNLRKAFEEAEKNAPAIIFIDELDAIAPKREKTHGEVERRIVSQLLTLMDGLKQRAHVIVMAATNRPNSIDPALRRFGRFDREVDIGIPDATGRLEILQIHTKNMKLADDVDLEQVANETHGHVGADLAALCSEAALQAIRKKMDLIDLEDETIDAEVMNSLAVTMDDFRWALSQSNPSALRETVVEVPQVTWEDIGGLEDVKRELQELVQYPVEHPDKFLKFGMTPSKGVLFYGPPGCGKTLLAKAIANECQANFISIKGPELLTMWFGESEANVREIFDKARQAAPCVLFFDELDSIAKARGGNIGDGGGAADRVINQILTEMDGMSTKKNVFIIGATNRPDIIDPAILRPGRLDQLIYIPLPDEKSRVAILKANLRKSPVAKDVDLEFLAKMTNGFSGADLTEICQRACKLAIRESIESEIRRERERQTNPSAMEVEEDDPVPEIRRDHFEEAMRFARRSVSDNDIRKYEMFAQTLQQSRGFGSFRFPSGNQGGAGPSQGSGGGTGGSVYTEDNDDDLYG
# Lmaj promast – reduces viability of Leishmania major promastigotes. resazurin fluorescence viability. inhibition, % at 10 µM. hit rate 9% among 200,000. AID 1063; in the data active = inhibition above about 50%;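 also: promastigotes grown with compound for 44 hours at 28 °C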
# bCat KO growth – beta-catenin-lacking colon tumor cell growth suppression; HCT116 beta-catenin knockout viability, CellTiter-Glo, 60 h; active compounds read low; viability, % at 10 µM; hit rate 1.5% among 140,000; AID 818;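 active = viability at or under a set limit, the compound median less 4 SD, cut at about 6% in these data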;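 also: 0% = Hyamine 1622 control at 20 µM and 100% = untreated cell control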
# ROMK mod – human ROMK K+ channel modulation, primary screen; Tet-inducible ROMK, thallium flux fluorescence; actives lie on both sides; P48048; B-score at 10 µM; AID 1918; hit rate 2% among 130,000;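 active = signal ratio slope over the read window, or its plate-corrected B-score, at least 3 SD from the plate mean, either direction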;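 also: B-score of the F/F0 ratio slope over 7 to 12 s after thallium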
# Insulin prom inh – TRM-6 insulin promoter activity inhibition; hit rate 0.9% among 130,000; inhibition, % at 2 µM; TRM-6 cells (human fetal islet line), insulin promoter-eGFP reporter, imaging; reporter expression induced with tamoxifen; AID 1273;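 active = inhibition above the mean plus 3 SD, with well images judged a real hit on visual review, cut at about 60% in these data, passing the limit was not always enough; inconclusive = inhibition over the cutoff but images rejected on review; inactive = inhibition not above the cutoff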
# PTEN del growth – growth suppressors of cells with PTEN tumor suppressor deletion | viability, % at 10 µM | HCT116 PTEN-null viability, CellTiter-Glo, 60 h; active compounds read low | hit rate 1.2% among 140,000 | AID 827;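 active = viability at or below a set limit, 4 SD under the median of all tested compounds, cut at about 3.7% in these data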;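 also: PTEN knockout HCT116 line with beta catenin targeted HCT116 as companion control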
# ROMK hit retest – retested hit modulating human ROMK potassium channel; normalized thallium flux (F/F0 slope) at 10 µM; shares compounds with ROMK mod; hit rate 54% among 3,000; AID 1917; ROMK thallium flux, fluorescence ratio; active compounds read low;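 active = Flux at 10 µM at least 3 SD below or above vehicle control mean in one or both replicates; inconclusive = no clear call, values can overlap the other calls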
# Active calls of the source: *; u = inconclusive; x = no result given. Only some compounds are listed: those with a hit (about 10% of all), similar ones and a draw of the others.
SMILES,p97 ATPase inh,Lmaj promast,bCat KO growth,ROMK mod,Insulin prom inh,PTEN del growth,ROMK hit retest
CNCc1ccccc1Sc1ccc(OC)cc1,1.5,9.1,92.2,-1.77,x,89.3,x
COc1ccc(N2CCN(Cc3nc(-c4ccccc4)no3)CC2)cc1,-1.1,-5.5,x,-0.612,-55.6,x,x
O=C(Nc1ccccc1C(=O)Nc1nnc(C(F)(F)F)s1)c1ccccc1Cl,5.3,x,x,x,x,x,0.0612*
COc1cccc(-c2nnc(SCC(=O)Nc3cc(C)ccc3OC)n2N)c1,2.8,-9.8,96.5,x,x,104.2,u
COc1ccc(OCCn2cc(/C=C(\C#N)C(=O)NCc3ccco3)c3ccccc32)cc1,-0.6,-3.5,96.7,0.165,-13.3,75.8,x
CCn1ccnc1[C@@H]1C[C@H]2CN(c3ccccc3OC)C(=O)[C@]23CCCN13,-2.5,0.5,x,1.25,x,x,x
CCCN1C(=O)/C(=C/c2ccncc2)SC1=S,0.0,-1.3,83.6,-2.84*,6.7,88.8,0.0444*
O=C(COc1ccccc1)NC1CCSC1=O (centres undefined),1.9,-7.6,x,1.33,x,x,x
Cc1csc2c(N3CCN(C(=O)Nc4ccc(OC(F)(F)F)cc4)CC3)ncnc12,-8.2,x,x,x,x,x,0.0715
O=C(Nc1ccccc1F)N1CCCC1c1cccnc1 (centres undefined),4.8,x,x,x,x,x,x
CC(=O)NCC(=O)OC(C)C(=O)Nc1ccc(C(C)=O)cc1 (centres undefined),-2.7,-0.8,91.7,x,20.0,95.2,0.0745
O=C(/C=C/c1ccc(F)cc1)N1CCCc2ccccc21,0.3,9.2,x,-2.36*,-48.1,x,u
COc1ccc(C(=O)/C(=C\c2ccco2)N2C=CC=CC2=C(C#N)C#N)cc1,5.4,39.8,9.1,x,-6.5,10.8,0.0382*
COc1ccc(N/C=C2\C(=O)CCc3c2oc2cc(Cl)c(O)c(Cl)c32)cc1,4.6,x,x,x,x,x,0.0641*
OCC1(Cc2ccccc2)CCN(Cc2cccc(F)c2F)CC1,-0.6,12.8,x,x,x,x,x
Cn1cnnc1SCc1ccc(C(=O)N=Nc2c(O)n(Cc3ccc(Cl)cc3)c3ccccc23)cc1,11.9,98.6*,3.8*,-2.19*,24.7,4.4,0.0648*
Cc1cccc(C)c1C(=O)N[C@@H](Cc1ccccc1)C(=O)O,6.8,-1.0,x,x,x,x,x
COc1ccccc1OCc1ccc(C(=O)N(C)C)o1,-2.0,-0.3,98.4,x,11.4,93.9,0.0841
CC1=CC(C)(C)N(S(=O)(=O)c2ccc(C)cc2)c2ccccc21,-2.4,100.0*,17.8,3.21*,17.8,16.3,0.0861
CCOC(=O)C1CCN(Cc2ccc(OC)cc2OC)CC1,7.4,-2.0,93.8,x,x,86.2,x
Cc1nc2cc(F)ccc2n1C1CCN(S(=O)(=O)c2ccccc2)CC1,3.4,13.4,77.8,-6.13*,-30.3,82.9,u
CCc1ccc2nc(SCC(=O)Nc3nnc(C)s3)c(C)cc2c1,4.9,-5.0,x,0.915,41.7,x,0.0915
CCOC(=O)c1c(C)[nH]c(C)c1C(=O)COC(=O)/C=C/c1cccc(F)c1,-8.8,-0.2,94.2,x,x,85.3,x
O=C(C1CCN(CC2CC=CCC2)CC1)N(CCc1ccccc1)Cc1ccccc1 (centres undefined),-1.8,27.3,55.4,-2.78*,-53.9,61.9,0.064*
Cc1cc(NC(=O)C(=O)NCCN2CCN(S(C)(=O)=O)CC2)ccc1Br,4.8,-3.5,x,0.295,5.6,x,x
SMILES,p97 ATPase inh,Lmaj promast,bCat KO growth,ROMK mod,Insulin prom inh,PTEN del growth,ROMK hit retest
C(#Cc1ccccc1)C[N+]1(CC#Cc2cccc3ccccc23)CCCC1,0.6,100.5*,16.8,-4.51*,-18.5,15.2,0.0493*
CCC(=O)Nc1cccc(C(=O)/C=C/c2cccs2)c1,-6.0,40.7,x,-1.35,42.9,x,0.0686*
CC1CCN(CCCNC(=O)c2ccc(CSCc3cccc(Cl)c3)o2)CC1,-0.2,100.1*,69.3,-4.19*,-25.0,81.0,0.053*
COc1cccc2[nH]c3c(N4CCc5ccccc5C4)ncnc3c12,11.8,x,x,-0.506,x,x,x
CCN(CC)S(=O)(=O)c1cccc(C(=O)N/N=C/c2cc(OC)c(O)c(OC)c2)c1,2.0,-8.1,88.7,x,x,87.5,x
Cc1ccccc1N1C(=O)C(Oc2ccc(Cl)cc2)C1CNCCCOC(C)C (centres undefined),2.1,93.5*,54.0,-3.22*,-10.3,50.4,0.0585*
